Records with an inconclusive call do not appear. Active and inactive are the calls of the source. Calls follow the shape of the dose curve; as a rule, active = well fitted cell-killing curve with a large enough effect in the repeat runs; inconclusive = weak or mixed curves, or effect the other way; inactive = no such curve, though single readings can be large or run the other way.
Assay: qHTS assay to identify small molecule antagonists of the glucocorticoid receptor (GR) signaling pathway - cell viability counter screen (AID 720693); also: nearly all actives have a fitted effect of over 55% in size
Conditions: GR-bla HeLa viability, CellTiter-Glo luminescence, 18 h, with 5 nM dexamethasone present; series mostly up to 58.5 µM; viability change, negative = cytotoxic: at the top concentration
Excerpt: National Center for Advancing Translational Sciences [NCATS]
NIH Chemical Genomics Center [NCGC]
U.S. Environmental Protection Agency [EPA]
National Institutes of Environmental Health Sciences [NIEHS]
National Toxicology Program [NTP]
U.S. Food and Drug Administration [FDA]
The Glucocorticoid receptor (GR) is one of the members of the nuclear receptor family of ligand-dependent transcription factors. GR plays a critical role in carbohydrate, protein and lipid metabolisms and programmed cell death. CellSensor GR-bla HeLa cell line (Invitrogen) contains a beta-lactamase reporter gene under the control of the glucocorticoid response element stably integrated into HeLa cells, a cervical cancer cell line that expresses glucocorticoid receptor. The activation of the reporter gene under culture conditions can be detected by fluorescence intensity. This cell line has been used to screen the Tox21 10K compound library and to identify the compounds that inhibit the GR signaling. The cytotoxicity of the Tox21 compound library against the GR-bla HeLa cell line was tested in parallel by measuring the cell viability using CellTiter-Glo assay in the same wells.
Tox21 Assay Protocol Summary:
The GR-bla HeLa cells were dispensed at 1500 cells/5 ul/well in 1536-well black wall/clear bottom plates using a Multidrop Combi (ThermoFisher Scientific, Waltham, MA) dispenser. After the assay plates were incubated at a 37 C/5% CO2 incubator for 4 hours, 23 nL of compounds dissolved in DMSO, positive controls or DMSO only was transferred to the assay plate by a pintool station (Kalypsys, San Diego, CA), followed by addition of 1 uL of dexamethasone (5 nM, final concentration in the well). The plates were incubated at 37 C for 18 hours. After 1 uL of LiveBLAzerTM B/G FRET substrate was added using a Flying Reagent Dispenser (Aurora Discovery, San Diego, CA), the plates were incubated at room temperature (RT) for 2 hours, and fluorescence intensity was measured by an Envision plate reader (PerkinElmer, Shelton, CT). After measurement of bla assay, 3 ul CellTiter-Glo (Promega, Madison, WI) was added to measure the cytotoxicity and the plates were then incubated at RT for 30 min. The luminescence was measured using a ViewLux (Perkin Elmer) plate reader.
% is scaled to controls: 0 for no effect and ±100 for the full control effect; potency is read from the fitted curve at half-maximal effect.

| SMILES | viability change, negative = cytotoxic | Potency |
| --- | --- | --- |
| CN(C)c1ccc(SC#N)cc1 | 4.54% (inactive) | – |
| CCCC/C=C/CCCCO | -0.126% (inactive) | – |
| Cc1ccc(-n2nc(C(C)(C)C)cc2NC(=O)Nc2ccc(OCCN3CCOCC3)c3ccccc23)cc1 | -5.4% (inactive) | – |
| CC1=NC(C)OC1C (stereo not given) | -0.195% (inactive) | – |
| CCN(C(=O)c1cc(C)cc(OC[C@H](C)Nc2ccncc2)c1)C(C)C | 1.83% (inactive) | – |
| CCCCCCCCCCCCc1ccc(O)cc1 | – | 21.9 µM (active) |
| CCc1oc2ccccc2c1C(=O)c1cc(Br)c(O)c(Br)c1 | – | 13.4 µM (active) |
| c1ccc(CSCc2ccccc2)cc1 | 7.3% (inactive) | – |
| CCCCCCCCOc1ccccc1C(=O)Nc1ccc(C(=O)OCC[N+](C)(CC)CC)cc1 | – | 23.9 µM (active) |
| OCCN(CCO)c1nc(N2CCCCC2)c2nc(N(CCO)CCO)nc(N3CCCCC3)c2n1 | 8.29% (inactive) | – |
| CCCCCCCCCCCC[N+](C)(C)CCCCCCCCCCCC | – | 24.5 µM (active) |
| Oc1cc2ccccc2c2ccccc12 | – | 17.4 µM (active) |
| O=c1c(-c2ccccc2)c1-c1ccccc1 | 1.84% (inactive) | – |
| O=C(O)c1ccc(Cl)c(Cl)c1 | 10.6% (inactive) | – |
| CCCCN1C(=O)[C@@H]([C@H](O)C2CCCCC2)NC(=O)C12CCN(Cc1ccc(Oc3ccc(C(=O)O)cc3)cc1)CC2 | -8% (inactive) | – |
| Cc1ccc2oc(CN(Cc3ccccc3)C(=O)Nc3c(F)cc(F)cc3F)c(-c3ccc(Cl)cc3)c2c1 | -1.34% (inactive) | – |
| NC(=O)CC[C@@H]1NC(=O)[C@H](Cc2ccccc2)NC(=O)[C@H](Cc2ccc(O)cc2)NC(=O)CCSSC[C@@H](C(=O)N2CCC[C@H]2C(=O)N[C@@H](CCCN=C(N)N)C(=O)NCC(N)=O)NC(=O)[C@H](CC(N)=O)NC1=O | – | inactive |
| C[C@@H]1C[C@H]2[C@@H]3CCC4=CC(=O)C=C[C@]4(C)[C@@]3(Cl)[C@@H](O)C[C@]2(C)[C@@]1(OC(=O)c1ccco1)C(=O)CCl | 6.08% [at 27 µM] (inactive) | – |
| O=C(N/N=C/c1ccccc1O)c1ccncc1 | -3.79% (inactive) | – |
| Cc1cc(O)c2ccccc2c1O | 9.31% (inactive) | – |

| SMILES | viability change, negative = cytotoxic | Potency |
| --- | --- | --- |
| N=C1N=C(N)c2ccccc21 | 13.7% (inactive) | – |
| CN(C)[C@@H]1C(=O)C(C(N)=O)=C(O)[C@@]2(O)C(=O)C3=C(O)c4c(O)ccc(Cl)c4[C@@H](O)[C@H]3C[C@@H]12 | -0.443% (inactive) | – |
| CCCCN(CCCC)C(=O)N(CCCC)CCCC | 20% (inactive) | – |
| Cc1cc(O)c(C(C)(C)C)cc1C(C)(C)C | – | 43.6 µM (active) |
| O=C(NO)C1(NS(=O)(=O)c2ccc(Oc3ccc(F)cc3)cc2)CCOCC1 | 8.06% (inactive) | – |
| C[n+]1cc2c3c(ccc2c2ccc4cc5c(cc4c21)OCO5)OCO3 | – | 6.74 µM (active) |
| O=C(Nc1cccc(Cl)c1)OCC#CCCl | – | 54.9 µM (active) |
| Cn1cc(C(=O)[C@@H]2CCc3nc[nH]c3C2)c2ccccc21 | 9.11% (inactive) | – |
| Cc1onc(-c2c(Cl)cccc2Cl)c1C(=O)N[C@@H]1C(=O)N2[C@@H]1SC(C)(C)[C@@H]2C(=O)O | 11.8% (inactive) | – |
| CCOC(=O)O[C@H](C)OC(=O)c1ccc2c(c1)cc(C(=O)NC1CCN(C(C)C)CC1)n2Cc1cc(-c2ccc(Cl)s2)on1 | – | 20.4 µM (active) |
| CCOC(=O)O[C@]1(C(=O)OCCl)CC[C@H]2[C@@H]3CCC4=CC(=O)C=C[C@]4(C)[C@H]3[C@@H](O)C[C@@]21C | 25.2% (inactive) | – |
| COCCCC/C(=N\OCCN)c1ccc(C(F)(F)F)cc1 | -1.5% (inactive) | – |
| CC(C)(C)C(=O)OCOC(=O)[C@@H]1N2C(=O)[C@@H](NC(=O)[C@H](N)c3ccccc3)[C@H]2SC1(C)C | 1.59% [at 27 µM] (inactive) | – |
| CCC(C)Nc1ccc(NC(C)CC)cc1 (stereo not given) | – | 44.5 µM (active) |
| CC(C)c1ccc2c(c1)CC[C@H]1[C@](C)(CN)CCC[C@]21C | – | 38.9 µM (active) |
| CCCCCCCCOC(=O)c1ccc(O)cc1 | 0.543% (inactive) | – |
| NC(=O)N1C(=O)C(C(=O)c2cc(Cl)cs2)c2cc(F)c(Cl)cc21 (stereo not given) | – | 38.9 µM (active) |
| Clc1ccc2nsnc2c1NC1=NCCN1 | -1.45% (inactive) | – |
| CCCCCCCCCCCCCCCC(=O)OC[C@H](O)[C@H]1OC(=O)C(O)=C1O | – | inactive |
| CCCCCCCCCCCCCCCS(=O)(=O)Oc1ccccc1 | -2.04% (inactive) | – |

Reference: PubChem BioAssay (Tox21)
